# In the supplement of paper PMC8728848:
# The entries come from a sample that favours the strongest signals as a whole.
# B1: SLLPI (Mus musculus), Q9D9X8 (protein)
# chain: MGICMSMYTQVLVPVDADGDHHILWSRFYERWGSCFNPCAGLVNCLPPHSSALYLCHRMEARSRAPRRQLCPPGITWLALAYLLSCLLASSKAKVFSRCELAKEMHDFGLDGYRGYNLADWVCLAYYTSGFNTNAVDHEADGSTNNGIFQISSRRWCRTLASNGPNLCRIYCTDLLNNDLKDSIVCAMKIVQEPLGLGYWEAWRHHCQGRDLSDWVDGCDF
# Assays:
# Assay in all cases: glycan array binding signal (z-score within array); higher = stronger binding
# Conditions in all cases: glycan notation: IUPAC condensed, linker removed
# [1] = target: Fuc(a1-2)Gal(b1-3)GalNAc(b1-3)Gal
# Summary of the method: (§1)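 The binding signal is a Z-score computed within each array. Data were drawn from 3228 arrays in the Consortium for Functional Glycomics database, restricted to those with a known protein sequence. Scores were averaged over arrays of the same protein sequence at different concentrations or buffers, and over linkers, and negative values can be taken as non-binding.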
# Fuc(a1-2)Gal(b1-4)GlcNAc = target: Fuc(a1-2)Gal(b1-4)GlcNAc
# Summary of the method: as §1
# [2] = target: Fuc(a1-2)Gal(b1-4)GlcNAc(b1-3)Gal(b1-4)GlcNAc
# Summary of the method: as §1
# [3] = target: Fuc(a1-2)Gal(b1-4)GlcNAc6S
# Summary of the method: as §1
# [4] = target: Fuc(a1-2)[Gal(a1-3)]Gal(b1-3)GlcNAc
# Summary of the method: as §1
# [5] = target: Fuc(a1-3)[Gal3S(b1-4)]GlcNAc6S
# Summary of the method: as §1
# Gal(b1-2)Gal = target: Gal(b1-2)Gal
# Summary of the method: as §1
# [6] = target: Gal(b1-3)GlcNAc(b1-2)Man(a1-3)[Gal(b1-3)GlcNAc(b1-2)Man(a1-6)]Man(b1-4)GlcNAc(b1-4)GlcNAc
# Summary of the method: as §1
# [7] = target: Gal(b1-3)[Fuc(a1-4)]GlcNAc(b1-3)Gal(b1-4)[Fuc(a1-3)]GlcNAc
# Summary of the method: as §1
# [8] = target: Gal(b1-4)GlcNAc(b1-3)[GlcNAc(b1-6)]Gal(b1-4)GlcNAc
# Summary of the method: as §1
# Gal3S(b1-3)GlcNAc = target: Gal3S(b1-3)GlcNAc
# Summary of the method: as §1
# Gal3S(b1-4)Glc6S = target: Gal3S(b1-4)Glc6S
# Summary of the method: as §1
# [9] = target: Gal3S(b1-4)[Fuc(a1-3)]Glc
# Summary of the method: as §1
# [10] = target: GlcNAc(b1-3)Gal(b1-3)GalNAc
# Summary of the method: as §1
# [11] = target: GlcNAc(b1-4)GlcNAc(b1-4)GlcNAc
# Summary of the method: as §1
# [12] = target: GlcNAc(b1-4)GlcNAc(b1-4)GlcNAc(b1-4)GlcNAc(b1-4)GlcNAc
# Summary of the method: as §1
# [13] = target: Man(a1-2)Man(a1-2)Man(a1-3)Man
# Summary of the method: as §1
# [14] = target: Man(a1-2)Man(a1-3)[Man(a1-2)Man(a1-6)]Man(a1-6)[Man(a1-2)Man(a1-2)Man(a1-3)]Man(b1-4)GlcNAc(b1-4)GlcNAc
# Summary of the method: as §1
# [15] = target: Man(a1-2)Man(a1-3)[Man(a1-6)]Man(a1-6)[Man(a1-2)Man(a1-3)]Man(b1-4)GlcNAc(b1-4)GlcNAc
# Summary of the method: as §1
# [16] = target: Neu5Ac(a2-3)Gal(b1-4)[Fuc(a1-3)]GlcNAc(b1-6)[Gal(b1-3)]GalNAc
# Summary of the method: as §1
# [17] = target: Neu5Ac(a2-6)Gal(b1-4)GlcNAc6S
# Summary of the method: as §1
binder,measurement,setting,value
B1,glycan array binding signal (z-score),[1],0.084
same,glycan array binding signal (z-score),Fuc(a1-2)Gal(b1-4)GlcNAc,-0.019
same,glycan array binding signal (z-score),[2],-0.448
same,glycan array binding signal (z-score),[3],0.445
same,glycan array binding signal (z-score),[4],-0.779
same,glycan array binding signal (z-score),[5],3.34
same,glycan array binding signal (z-score),Gal(b1-2)Gal,0.362
same,glycan array binding signal (z-score),[6],-0.288
same,glycan array binding signal (z-score),[7],-0.236
same,glycan array binding signal (z-score),[8],-0.03
same,glycan array binding signal (z-score),Gal3S(b1-3)GlcNAc,3.28
same,glycan array binding signal (z-score),Gal3S(b1-4)Glc6S,3.45
same,glycan array binding signal (z-score),[9],1.15
same,glycan array binding signal (z-score),[10],3.21
same,glycan array binding signal (z-score),[11],1.92
same,glycan array binding signal (z-score),[12],-0.401
same,glycan array binding signal (z-score),[13],-0.502
same,glycan array binding signal (z-score),[14],-0.652
same,glycan array binding signal (z-score),[15],0.317
same,glycan array binding signal (z-score),[16],-0.335
same,glycan array binding signal (z-score),[17],3.29
